# Screening results (PubChem)
# PI4K2A block: blocks human PI4K2A kinase activity; Q9BTU6; purified PI4K2A, ADP-Glo luminescence, 1 h; hits give low values; activity change, negative = inhibition, % at 76.9 µM; 0.13% of 420,000 active; AID 1346378; in the data active = activity change below about -50%; inconclusive = mostly about -30% to -49%;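 also: -100% = wells without enzyme as full effect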
# Target sequence (Q9BTU6 whole entry, looked up): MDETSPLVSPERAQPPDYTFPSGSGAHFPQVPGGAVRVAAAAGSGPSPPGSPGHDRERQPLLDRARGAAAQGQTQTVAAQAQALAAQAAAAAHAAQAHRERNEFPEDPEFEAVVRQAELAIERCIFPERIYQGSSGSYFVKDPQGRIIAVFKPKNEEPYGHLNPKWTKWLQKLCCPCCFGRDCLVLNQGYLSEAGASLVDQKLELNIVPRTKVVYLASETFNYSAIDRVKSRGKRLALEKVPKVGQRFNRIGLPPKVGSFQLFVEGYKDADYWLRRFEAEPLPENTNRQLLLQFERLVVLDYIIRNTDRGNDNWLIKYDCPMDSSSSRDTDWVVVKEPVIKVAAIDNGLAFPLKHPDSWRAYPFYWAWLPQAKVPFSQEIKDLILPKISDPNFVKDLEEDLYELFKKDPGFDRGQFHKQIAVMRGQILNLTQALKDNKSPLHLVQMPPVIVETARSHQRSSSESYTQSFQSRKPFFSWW
#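 ADP-Glo luminescence measured ADP generated by PI4K2A enzyme (4 ug/mL before mixing) with 1.2 mM PI substrate (pre-mix) and 300 microM ATP (pre-mix). Tris pH7.5 buffer with MgCl2, Triton X-100; 1 h reaction at ambient temperature.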
# Tb PGK inh: inhibitors of T. brucei phosphoglycerate kinase; P07378; PGK/GAPDH coupled, Kinase-Glo luminescence, 60 min; Potency, µM (highest dose often 57.5 µM), for inactives: at the highest dose activity change, negative = inhibition, actives largely listed as inhibitors; 0.043% of 380,000 active; AID 602233; also: potency is read from the fitted curve at half-maximal effect; nearly all actives have a fitted effect of over 60% in size
#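 Recombinant glycosomal PGK reaction used 1,3-bisphosphoglycerate generated in-well by GAPDH (100nM final) in 100mM TEA pH 7.6, 5mM MgCl2, 0.01% Tween-20. After 60 minutes at room temperature, ATP was read by Kinase-Glo Plus luminescence end-point.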
# GLS inhibitor: blocks human kidney-isoform glutaminase activity. O94925. GLS enzymatic activity, qHTS titration. Potency, µM (top dose mostly 45.5 µM), for inactives: at the top dose activity change, negative = inhibition, hits mostly inhibitors. 0.21% of 410,000 active. AID 624170; also: potency is read from the fitted curve at half-maximal effect
#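 Two-point fluorescence kinetic (t0, 30 min RT) for hKGA; glutamate detected via glutamate oxidase–HRP–Amplex Red. Substrate: 1 mM L-glutamine solution; buffer 45 mM KH2PO4, pH 8.2.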
# USP1-UAF1 inh: USP1/UAF1 (human) deubiquitinase inhibition. O94782. recombinant USP1/UAF1, Ub-Rhodamine cleavage fluorescence. Potency, µM (top dose mostly 57.1 µM), inactives show at the top dose activity change, negative = inhibition, actives largely listed as inhibitors. 0.23% of 390,000 active; also: potency is read from the fitted curve at half-maximal effect; nearly all actives have a fitted effect of over 60% in size
#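 In this screen, compounds sit with the deubiquitinase complex (1nM) for 15 min at room temperature before Ub-Rho is added at 150nM final. Fluorescence rise is then followed for 6 reads every 60 seconds.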
# The depositor's hits bear a star; i = inactive; ? = inconclusive; / = no result shown. Rows were chosen to be rich in hits. Some 0.53% of all compounds tested hit in one or more screens of this group. Unless noted, calls follow the shape of the dose curve; as a rule, active = well fitted curve in the direction sought with a large enough effect; inconclusive = small, poorly fitted or top-dose-only effect, or another doubt; inactive = no such curve, though single readings can be large; an effect the other way counts as inactive or inconclusive. Unless noted, % is scaled to controls: 0 for no effect and ±100 for the full control effect.
SMILES,PI4K2A block,Tb PGK inh,GLS inhibitor,USP1-UAF1 inh
O=C(Nc1cccc(O)c1)c1cc(-c2ccc3c(c2)OCO3)on1,-72*,-10%,2%,-24%
C[C@H](/C=C/[C@H](C)C(C)(C)O)[C@H]1CC[C@H]2/C(=C/C=C3C[C@@H](O)C[C@H](O)C3)CCC[C@]12C,/,/,-1%,/
O=[N+]([O-])c1ccc(Nc2ccccc2)c2nonc12,-8,-7%,4%,?
O=C(O)c1ccc(NS(=O)(=O)c2cc(Cl)ccc2Cl)cc1,1,-2%,6%,-12%
Oc1sc(C=Nc2ccccc2)c2ccccc12,0,0%,20%,28µM*
Nc1ccc(-c2c3ccc(=O)cc-3oc3cc(O)ccc23)cc1C(=O)O,-3,?,5%,22µM*
COc1cccc(-n2c(SCC(=O)NCCC3=CCCCC3)nc3n[nH]c(C)c3c2=N)c1,-9,-2%,20µM*,-20%
O=C(N/N=C/c1ccc(O)c(O)c1)c1cccc(S(=O)(=O)N2CCCCC2)c1,-5,-10%,7.1µM*,-1%
CCN(CC)c1ccc(NC(=S)NC(=O)c2ccco2)cc1,4,i,10µM*,-10%
ClC(Cl)(Cl)c1nc2ccccc2n2nncc12,-22,1%,11µM*,-22%
Nc1cc(C(F)(F)F)ccc1S,-10,/,/,/
CCN(CC)CCCNc1ccc2ncn3c4ccc(O)cc4c(=O)c1c23,-50*,-6%,23%,28µM*
CO[C@@H]1[C@@H](OC2OC(C)C(OC3CC(C)(O)C(OC(=O)CC(C)C)C(C)O3)C(N(C)C)C2O)[C@@H](CC=O)C[C@@H](C)C(=O)/C=C\C2O[C@H]2C[C@@H](C)OC(=O)C[C@H]1OC(C)=O (stereo partly specified),/,/,34%,/
Nc1cccc(N2C(=O)c3cccc4c(N)ccc(c34)C2=O)c1,5,-8%,-13%,28µM*
CC(C)N(C(=O)Nc1ccc2nsnc2c1)C(C)C,-68*,-26%,-23%,6.3µM*
Nc1ccc2c(c1)C(=O)c1ccccc1C2=O,-4,3%,1%,-14%
CC(=O)C1=C(C)OC2(O)c3ccccc3C(=O)C12O (stereo unspecified),-54*,-8%,13%,8.9µM*
O=C(Nc1c(-c2ccccc2)[nH][nH]c1=O)c1ccccc1,-22,/,/,/
O=C(O)C(O)c1ccco1 (stereo unspecified),-9,14µM*,?,0%
Cc1ccn2c(NC3CCCC3)c(-c3ccsc3)nc2c1,4,-1%,7.1µM*,-22%
COC(=O)c1nn(-c2ccc3c(c2)CCN3C(C)=O)cc1O,-85*,?,12%,0%
Cc1cc(=O)[nH]c(N/N=C/c2ccc(O)c(O)c2)n1,-3,5%,13µM*,-13%
Cc1ccc(/C=N/n2c(-c3ccccc3)csc2=S)cc1,1,/,-5%,/
O=C(O)c1ccc(COc2ccc3c4c(c(=O)oc3c2)CCC4)o1,-3,?,13µM*,7%
O=C(CS)Nc1ccccc1,-25,/,-11%,/
SMILES,PI4K2A block,Tb PGK inh,GLS inhibitor,USP1-UAF1 inh
Cc1ccc(C(=O)n2ccc3ccc(-c4ccc5ccn(Cc6ccccc6)c5c4)cc32)cc1,-6,/,/,/
COC(=O)[C@]12C[C@H](CC(=O)NCCc3ccccc3OC)C(=O)N(Cc3ccc4c(c3)OCO4)C1=C[C@H](C(C)C)O[C@@H]2C1CC1,-3,/,/,/
CCN(CC)CCOC(=O)c1ccc(N)cc1Cl,/,/,-3%,/
O=C1C(=Cc2cccc(Cl)c2)CCc2ccccc21,-13,/,0%,/
Cc1nnc(NC(=O)c2sc3nc(-c4cccs4)cc(C(F)(F)F)c3c2N)s1,1,-18%,-2%,-9%
COc1ccc(-c2cc3nc(C)cc(-c4ccc(OC)cc4)n3n2)cc1,-1,5%,-1%,-25%
